Mac1 fbg enh = enhancers of human CD11b/CD18 binding to fibrinogen; 93,000 tested, 0.07% active; P05107+P11215; K562 CD11b/CD18 adhesion to fibrinogen, ATPlite luminescence; activation, % at 10 µM;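 active = 10 µM primary screen giving 50% or more activity, confirmed by 40% or more on retest at that dose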
Target sequence (P05107 whole entry, looked up, other chains not shown): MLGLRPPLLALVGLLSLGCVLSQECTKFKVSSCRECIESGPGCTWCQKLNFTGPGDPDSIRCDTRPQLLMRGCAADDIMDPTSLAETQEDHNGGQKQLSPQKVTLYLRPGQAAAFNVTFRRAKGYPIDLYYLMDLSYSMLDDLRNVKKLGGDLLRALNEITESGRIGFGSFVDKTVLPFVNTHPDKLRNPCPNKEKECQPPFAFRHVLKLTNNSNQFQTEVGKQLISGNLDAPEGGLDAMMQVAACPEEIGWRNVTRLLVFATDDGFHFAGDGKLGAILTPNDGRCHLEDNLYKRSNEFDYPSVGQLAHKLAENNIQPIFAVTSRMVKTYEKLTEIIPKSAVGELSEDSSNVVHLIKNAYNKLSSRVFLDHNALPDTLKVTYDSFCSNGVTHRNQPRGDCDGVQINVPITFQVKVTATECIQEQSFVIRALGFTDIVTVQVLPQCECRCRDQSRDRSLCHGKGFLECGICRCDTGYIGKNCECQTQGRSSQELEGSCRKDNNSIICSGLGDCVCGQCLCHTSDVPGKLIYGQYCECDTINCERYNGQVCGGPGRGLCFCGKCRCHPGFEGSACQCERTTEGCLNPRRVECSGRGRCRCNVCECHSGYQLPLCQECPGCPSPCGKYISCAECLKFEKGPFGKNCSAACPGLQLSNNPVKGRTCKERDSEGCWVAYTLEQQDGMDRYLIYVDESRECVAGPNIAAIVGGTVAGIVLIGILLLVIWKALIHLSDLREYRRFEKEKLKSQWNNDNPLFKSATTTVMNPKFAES
CD11b adhes inh = CD11b/CD18-fibrinogen binding inhibition; P05107+P11215; K562 CD11b/CD18 adhesion to fibrinogen, ATPlite luminescence; Mn2+ added to activate the integrin; inhibition, % at 10 µM; 93,000 tested, 0.54% active; AID 1497;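 active = primary inhibition of 50% or more at 10 µM, then 40% or more on retest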
CYP2C9 inhib = inhibitors of human CYP2C9. P11712. CYP2C9 Supersomes, luciferin-H conversion, luminescence. inhibition, % at 5 µM. 96,000 tested, 20% active. AID 777;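 active = blocking of liver enzyme CYP2C9 beyond about 50% at 5 µM, limit read from the data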
CYP2C19 activ = cytochrome P450 2C19 (human) activation; AID 1025; P33261; activation factor at 5 µM; recombinant CYP2C19, luciferin-H EGE luminescence; active compounds read high; 0 = fully inhibited enzyme, 1 = untreated enzyme; 96,000 tested, under 10 active;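 active = activation factor of at least 2 at 5 µM in the primary screen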
CYP2C19 inhib = human CYP2C19 inhibition; inhibition, % at 5 µM; CYP2C19 Supersomes, luciferin-H EGE luminescence, 30 min; 96,000 tested, 21% active; AID 778; P33261;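 active = CYP2C19 inhibition above a set limit at 5 µM in the primary screen, cut at about 50% in these data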
CYP2C9 act = increases human cytochrome P450 2C9 activity | P11712 | recombinant CYP2C9, luciferin-H conversion, luminescence; active compounds read high; factor 1 = untreated enzyme, 0 = blocked | activation factor at 5 µM | 96,000 tested, 1.4% active;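 active = activation factor of 2 or more for CYP2C9 at a 5 µM dose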
Each line names hits and unclear results; the compound was inactive in the other large screens. Only some compounds are listed: those with a hit (about 28% of all), similar ones and a draw of the others.

Cc1cc(C(=O)CN2CCC(C)CC2)c(C)n1-c1ccc(F)cc1	none (no result: CYP2C9 inhib, CYP2C19 activ, CYP2C19 inhib, CYP2C9 act)
Fc1ccc(CSc2nc3ncc(Br)cc3[nH]2)cc1	CYP2C19 inhib 55
O=C(N1CCOCC1)C1(c2ccc(Cl)cc2)CCCC1	CYP2C19 inhib 88
CCCn1c(=O)c2ccccc2n2c(SCC(=O)c3ccc(F)cc3)nnc12	none
NS(=O)(=O)c1ccc(Nc2nc(-c3ccc(O)cc3)cs2)cc1	CYP2C9 inhib 86.5
CCOC(=O)c1ccccc1NC1CC(=O)N(c2ccccc2C)C1=O (stereo unspecified)	CYP2C9 inhib 76, CYP2C19 inhib 80
O=C(Cn1ncc2c(=O)oc3ccccc3c21)Nc1nc2ccccc2s1	CYP2C9 inhib 51
CCOC(=O)C1=C(c2ccccc2)NC(=S)NC1C (stereo unspecified)	CYP2C19 inhib 52
O=C(CCCC(=O)N(CC(=O)NC1CCCC1)Cc1ccc2c(c1)OCO2)Nc1ccccn1	CYP2C9 inhib 60, CYP2C19 inhib 60
O=C(Cn1c(=O)oc2cc(S(=O)(=O)NCc3ccccc3)ccc21)NCc1ccco1	CYP2C9 inhib 61
Cc1cc(C)cc(N(CC(=O)N2CCn3c2nc2ccccc23)S(=O)(=O)c2c(C)noc2C)c1	none
C=CCn1c(=O)c2c(C)c(C)sc2n2c(Nc3ccccc3)nnc12	none
Cc1nnc(NC(=O)CSc2ccccn2)s1	none
Cc1n[nH]c(C)c1Cc1ccc(C(=O)O)cc1	none
Cc1cc(C)n(-c2nc3ccccc3nc2N2CCCCCC2)n1	CYP2C19 inhib 75.2
CN(C)C(=C(C#N)C#N)N1CCN(c2ccc(Cl)c(Cl)c2)CC1	CYP2C9 inhib 64, CYP2C19 inhib 56 (no result: Mac1 fbg enh, CD11b adhes inh)
Cn1nc(C(=O)OCCN2C(=O)c3ccccc3C2=O)c2ccccc2c1=O	none
CCN1C(=O)C(CC(=O)N2CCN(C(c3ccccc3)c3ccccc3)CC2)N(CC)C1=O (stereo unspecified)	none
CC(=O)c1c(C)[nH]c(C(=O)COC(=O)CN(C)S(=O)(=O)c2ccc(Cl)cc2)c1C	none
CN1CCN(C(=O)c2ccccc2-c2ccccc2C(=O)O)CC1	none
Cc1cc(N2CCC(N(C)C3CCCC3)CC2)nc2cc(O)ccc12	none
CN(C)S(=O)(=O)n1cnc(-c2ccccc2)c1-c1ccccc1	none
CCOc1ccc2[nH]c(=O)c(CN(Cc3nnnn3Cc3ccco3)C3CCCCC3)cc2c1	CYP2C19 inhib 70
COC(=O)c1ccc(NC(=O)NS(=O)(=O)c2ccc(C)cc2)cc1	none
N#Cc1nc(-c2ccco2)oc1NCc1ccc(F)cc1	CYP2C9 inhib 81.6
CCC(=O)N1CCc2cc(S(=O)(=O)NC(Cc3ccccc3)C(=O)NC3CCCCC3C)ccc21 (stereo unspecified)	none
CC(OC(=O)c1ccc(NS(=O)(=O)c2cccs2)cc1)C(=O)N(C)C1CCCCC1 (stereo unspecified)	none (no result: CYP2C9 inhib, CYP2C19 activ, CYP2C19 inhib, CYP2C9 act)
O=C(NCc1cccnc1)c1cccc(C(F)(F)F)c1	CYP2C19 inhib 89
COC(=O)c1c(NC(=O)CCCC(=O)O)sc2c1CCC2	none
CC(=O)C1=C(c2ccccc2)OC(N)=C(C#N)C1c1ccccc1C (stereo unspecified)	none (no result: CYP2C9 inhib, CYP2C19 activ, CYP2C19 inhib, CYP2C9 act)
CCOc1ccc(N=c2oc3cc(O)ccc3cc2C(=O)NCC2CCCO2)cc1 (stereo unspecified)	none
COc1ccc(C)cc1S(=O)(=O)N(CC(=O)Nc1ccc2c(c1)OCCO2)Cc1ccccc1	CYP2C9 inhib 98, CYP2C19 inhib 100
COc1ccccc1NC(=O)CSc1nnc(-c2ccc(NC(C)=O)cc2)n1C	none
CSc1nc(Cc2ccc(Cl)cc2)nc2ccccc12	none
O=C(CSCc1c(Cl)cccc1Cl)NCc1cccnc1	CYP2C19 inhib 54 (no result: Mac1 fbg enh, CD11b adhes inh)
COc1ccc(Cl)cc1Nc1nc(-c2sc(NC(=O)c3ccco3)nc2C)cs1	CYP2C9 inhib 62 (no result: Mac1 fbg enh, CD11b adhes inh)
COc1ccccc1-c1cn[nH]c(=S)n1	none
COC(=O)c1ccccc1NC(=O)CSc1nnnn1C1CCCCC1	none
Cn1cnnc1SCC(=O)c1ccc2c(c1)OCO2	none
CNC(=S)N/N=C(\C)c1cccc([N+](=O)[O-])c1	none (no result: CYP2C9 inhib, CYP2C19 activ, CYP2C19 inhib, CYP2C9 act)
O=C(Nc1ccccc1C(=O)N1CCCC1)c1cccc(S(=O)(=O)N2CCCCC2)c1	none
OC1(c2ccc3c(c2)OCO3)CCN(Cc2ccccn2)CC1	none
CC(C)CNC(=O)CSc1nnc(-c2ccccn2)n1Cc1ccccc1	CYP2C9 inhib 72, CYP2C19 inhib 80
CC(CC(=O)N1CCc2ccccc21)c1ccccc1 (stereo unspecified)	CYP2C19 inhib 94
CCOC(=O)N1CCN(c2nc3ccccc3nc2C(C#N)C(=O)NCCc2ccccc2)CC1 (stereo unspecified)	CYP2C9 inhib 73, CYP2C19 inhib 65 (no result: Mac1 fbg enh, CD11b adhes inh)
O=C(O)c1ccc(COc2ccccc2Cl)cc1	none
COc1cccc(-c2cnc(NCc3cc(Cl)ccc3O)n2C)c1	CYP2C9 inhib 98, CYP2C19 inhib 99
Cn1c(SCC(=O)NCc2ccccc2)nc2ccccc21	CYP2C9 act 4.5
O=C(NC1CCN(C(=O)NCc2ccccc2)CC1)c1ccco1	none
CCOC(=O)CCS(=O)(=O)c1ccc(-c2ccc(S(=O)(=O)CCC(=O)OCC)cc2)cc1	none
Cc1ccc(CN2C(=O)CCC2C(=O)NCc2ccco2)cc1 (stereo unspecified)	none (no result: Mac1 fbg enh, CD11b adhes inh)
CC(C)(C)c1nnc2sc(SCC(=O)c3cccs3)nn2c1=O	CYP2C9 inhib 96
COc1ccc(C2C=C(c3ccccc3)Nc3ncnn32)cc1 (stereo unspecified)	none
O=C(O)c1ccc2c(=O)n3c(nc2c1)/C(=C/c1ccccc1C(F)(F)F)CCCC3	none (no result: CYP2C9 inhib, CYP2C19 activ, CYP2C19 inhib, CYP2C9 act)
COC(=O)c1ccc(C2C(C(C)=O)=C(O)C(=O)N2CCO)cc1 (stereo unspecified)	none
CC1CCN(C(C(=O)Nc2ccc3c(c2)OCO3)c2ccccc2)CC1 (stereo unspecified)	CYP2C9 inhib 84.3, CYP2C19 inhib 73.2
